Data published in PubChem BioAssay AID686979 (National Center for Advancing Translational Sciences (NCATS), 2013).
Several values for one entry are separate records, joined by “and”; a condition that tells them apart may be missing. Identical values can stand only once. About 50,000 (12%) of roughly 420,000 compounds were called active. About 26% were inconclusive and are not listed. The call rests on the fitted dose curve; in most records, active means well fitted inhibition curve with a large enough effect; inconclusive means small, poorly fitted or top-dose-only effect; inactive means flat fitted curve, though single readings scatter. The sample as a whole holds a higher share of actives than the screen did. More than one record can exist for a structure, and the calls need not agree.

Assay: qHTS for Inhibitors of human tyrosyl-DNA phosphodiesterase 1 (TDP1): qHTS in cells in presence of CPT; further: nearly all actives have a fitted effect of over 55% in size
Conditions: chicken DT40 Tdp1-/-;hTDP1 cells + 20 nM CPT, ATP luminescence, 48 h; series mostly up to 46.2 µM; activity change, negative = growth inhibition: at the top concentration
Excerpt: Human tyrosyl-DNA phosphodiesterase 1 (TDP1) is a novel repair gene, and we propose to use it as a new target for anticancer drug development. TDP1 is not an essential protein, but under treatment with topoisomerase I poison (camptothecin: CPT), TDP1 works as a critical factor for cell survival. To directly identify novel TDP1 inhibitors active in a cellular environment, we have knocked-out the Tdp1 gene in chicken DT40 cells (Tdp1-/-) and generated a complemented counterpart cells that contains a stable transfection of the human TDP1 gene (Tdp1-/-;hTDP1 cells). For the primary screen, Tdp1-/-;hTDP1 cells will be exposed to small molecules in the presence or absence of CPT, and their growth kinetics will be evaluated after 48 hours by measuring ATP activity. […] The hit compounds will then be evaluated in the presence or absence of CPT using Tdp1-/- cells. […] In tertiary assays, biochemical gel-based assays will be used to assess whether the hit compounds specifically target TDP1. To this end, we have screened this cell line against the MLSMR in two primary screens. In one screen we add CPT and in the other we screen in the absence of CPT; this AID represents the screen where CPT was present. NIH Chemical Genomics Center [NCGC] NIH Molecular Libraries Probe Centers Network [MLPCN] MLPCN Grant: MH095538 Assay Submitter (PI): Yves Pommier, NCI
DT40-hTDP1 cells with 20 nM Camptothecin (add 20 microL of 1 mM CPT stock in 1 L of cell culture medium) were dispensed at 400 cells/5microL/well in tissue culture treated 1536-well white wall/solid bottom assay plates (Greiner Bio-One North America, NC, U.S.A.) using a Multidrop Combi 8 channel dispenser (Thermo Fisher, Waltham, MA, USA). 23 nL compounds and controls were transferred using the pin tool (Kalypsys, San Diego, CA, USA) to the assay plates. The assay plates were then incubated at 37 masculineC for a minimum 48 hr. Three microL of Cell Titer Glo solution was added to the plates and incubated at RT in dark for 30 min. Luminescence was read using ViewLux (Perkin Elmer) with 1 sec exposure slow speed, high gain and 2x binning.
On the % scale 0 is the no-effect control and ±100 the full control effect; potency means the concentration at half of the fitted maximal effect.

SMILES	activity change, negative = growth inhibition	Potency
Cc1ccc(-n2c(-c3ccc(Cl)cc3)n[nH]c2=S)cc1	-2.68% (inactive)	
Cc1cccc(-n2nc3c(c2NC(=O)c2cc4ccccc4o2)CS(=O)(=O)C3)c1	-3.89% (inactive)	
CCOc1cc(/C=N/NC(=O)c2c(C)nc3ccc(Cl)cn23)ccc1O		13 µM (active)
O=C(Nc1ccccc1)N1CCN(Cc2ccccc2)CC1	-15.2% (inactive)	
CC(=O)Nc1ccc(S(=O)(=O)Nc2cccc(NC(=O)C(C)(C)C)c2)cc1	-20.3% (inactive)	
Cc1ccc2c(c1)C1CN(C)CCC1N2C(=O)c1ccccc1NS(=O)(=O)c1ccc(F)cc1C (configuration not stated)	-11.4% (inactive)	
C=CCOc1cccc(C2C(C(=O)c3ccc(C)o3)=C(O)C(=O)N2CCN2CCOCC2)c1 (configuration not stated)	-22.3% (inactive)	
Cc1ccccc1C(=O)Nc1ccc(N2CCCCCC2)cc1		14.6 µM (active)
COc1ccc(Cl)cc1C=CC=NNC(=O)c1ccncc1	-28.1% (inactive)	
Cn1c(=O)n(CCc2ccccc2)c(=O)c2c1nc1n2CCCN1c1ccccc1	-21.7% (inactive)	
CCN(c1ccccc1)S(=O)(=O)c1ccc(OCC(=O)N2CCCC2)cc1	-7.32% (inactive)	
COc1ccc(CCNC(=O)c2c(C)nn(-c3ccccc3)c2Cl)cc1	-17.4% (inactive)	
Cc1[nH]c2ccccc2c1C(=O)COC(=O)C(C)C	-4.53% (inactive)	
Cc1nn2cc(-c3ccc(Cl)cc3)cnc2c1Br	18.4% (inactive)	
CCCCn1c(SCC(=O)NCC2CCCO2)nc2ccc(N3CCOCC3)cc2c1=O (configuration not stated)	-16.2% (inactive)	
COc1ccccc1NC(=O)c1ccc(N2CC3CC(C2)c2cccc(=O)n2C3)c(NC(=O)c2cccnc2)c1 (configuration not stated)	-14.7% (inactive)	
COCCNc1nnc(SCC(=O)NNC(=O)c2ccco2)s1	-0.281% (inactive)	
O=C(c1cccc([N+](=O)[O-])c1)N1CCN(Cc2ccccc2)CC1	11.9% (inactive)	
O=C(NNC(=O)C(O)c1ccccc1)NC1CCCCC1 (configuration not stated)	-10.7% (inactive)	
Cc1ccc2[nH]c(=O)c(CN(CCCN(C)C)C(=O)Nc3cccc(Cl)c3)cc2c1		20.6 µM (active)
Cc1ccc(CSCC2Nc3ccc(C(=O)N4CCN(c5ccc(F)cc5)CC4)cc3NC2=O)cc1 (configuration not stated)		16.4 µM (active)
CCOC(=O)C1CCCN(C(=O)Cn2ncc3c(=O)oc4ccc(C)cc4c32)C1 (configuration not stated)	-12.6% (inactive)	
Cc1ccc(CN2CCC(CNC(=O)c3cnn(-c4ccccc4Cl)c3C3CCN(C(=O)OC(C)(C)C)CC3)CC2)cc1		5.8 µM (active)
Cc1ccc(C(=O)Nc2ccccc2F)cc1S(=O)(=O)N1CCOCC1	-22.7% (inactive)	
CC1CCC2(CC1)NC(=O)N(CC(=O)c1cccn1C)C2=O (configuration not stated)	2.2% (inactive)	
CC1C(=O)C(C)C(c2ccc(O)cc2)NC1c1ccc(O)cc1 (configuration not stated)		inactive

SMILES	activity change, negative = growth inhibition	Potency
CC(Nc1ccc([N+](=O)[O-])cc1[N+](=O)[O-])c1ccccc1 (configuration not stated)	3.71% (inactive)	
O=C(OC12CC3CC(CC(C3)C1)C2)c1ccc(NCc2cc(O)ccc2O)cc1		2.06 µM (active)
Cc1ccc(NC(=O)CN(C)C(=O)c2ccc(Br)o2)cc1	-1.54% (inactive)	
COc1ccc(CNC(=O)CN(C(=O)c2csnn2)c2cnc3ccccc3c2)cc1	-24% (inactive)	
CC(C)(C)c1nnc(N/N=C/c2ccc(O)cc2)n(N)c1=O	17.2% (inactive)	
COc1cccc(C(=O)OCC(=O)c2[nH]c(C)c(C(C)=O)c2C)c1	-19.6% (inactive)	
COC(CNC(=O)c1ccc2c(c1)ncn2-c1cc(C)cc(C)c1)OC	14% (inactive)	
O=C(COCc1cc(-c2ccc3c(c2)OCO3)on1)N1CCN(c2cccc(Cl)c2)CC1		inactive and 18.4 µM (active)
S=c1[nH]nc(-c2ccncc2)n1/N=C/c1ccccc1Cl	2% (inactive)	
COc1ccc(C2C(C(C)=O)=C(O)C(=O)N2CCc2c[nH]c3ccccc23)cc1 (configuration not stated)	-10.4% (inactive)	
CCOC(=O)C1=C(COC(=O)[C@H](C)NS(=O)(=O)c2ccccc2F)NC(=O)NC1C (some centres not stated)	-18.8% (inactive)	
CC(=O)Nc1ccc(NC(=O)CSCc2cnn(-c3ccccc3)c2-n2cccc2)cc1	-0.201% (inactive)	
CCCCn1c(N)c(N(CC(C)C)C(=O)c2cccc(S(=O)(=O)N3CC(C)OC(C)C3)c2)c(=O)[nH]c1=O (configuration not stated)	19.3% (inactive)	
O=C(CC[C@H]1O[C@@H](n2ccc(=O)[nH]c2=O)[C@H](O)[C@@H]1O)N[C@H](Cc1ccccc1)C(=O)NCc1ccco1	7.85% (inactive)	
Cc1ccccc1NC(=O)CCNS(=O)(=O)c1ccc2[nH]c(=O)oc2c1	12% (inactive)	
COc1ccc(CNC(=O)CN(c2ccc(OC)c(Cl)c2)S(=O)(=O)c2ccc(C)cc2)cc1		25.9 µM (active)
O=C(CSc1n[nH]c(-c2cccnc2)n1)Nc1ccc(Cl)cc1	-6.52% (inactive)	
CCSc1nc(O)c(C(c2cccc(OC)c2)c2c(O)nc(SCC)[nH]c2=O)c(=O)[nH]1	13.5% (inactive)	
c1ccc(CCn2nnnc2CN2CCN(C3CCCC3)CC2)cc1	-0.628% (inactive)	
COc1ccc(CCNC(=O)c2ccc3c(c2)nc(C)n3-c2ccc(Br)cc2)cc1OC		20.6 µM (active)
Nc1ncnc2c1cnn2C1CC(O)C(CO)O1 (configuration not stated)	14.9% (inactive)	
COc1ccc(Nc2nnc(C)c3ccccc23)cc1	2.95% (inactive)	
Cc1c(C(=O)N2CCOCC2)[nH]c2ccc(OCc3ccccc3)cc12	-21.9% (inactive)	
COc1ccc(CCNC(=O)COc2ccc3c(c2)OCO3)cc1	-12.7% (inactive)	
CCN(CC)N=Nc1cccc(NC(C)=O)c1		11.6 µM (active)
Cc1ccc(C)c(NC(CC(=O)c2ccccc2)C(=O)OCC(=O)c2cccs2)c1 (configuration not stated)		18.4 µM (active)
